For some of these results: Results with a measured potency or affinity are listed apart.
Assays:
Design in all cases: scale not given: direction of the effect not stated beside the values
[1] = biological target: Protein translocase subunit SecA (Escherichia coli (strain K12)) (UniProt P10408); test: Assay to Identify E. coli SecA ATPase Inhibitors; type: functional; conditions: 30 µM
[2] = biological target: T1, Ubiquitin-activating enzyme e1, putative (Leishmania donovani (strain BPK282A1)) (UniProt E9BSI1); test: Leishmania donovani Ubiquitin Activating Enzyme (LdE1); type: functional; conditions: 30 µM
T1 sequence (whole entry): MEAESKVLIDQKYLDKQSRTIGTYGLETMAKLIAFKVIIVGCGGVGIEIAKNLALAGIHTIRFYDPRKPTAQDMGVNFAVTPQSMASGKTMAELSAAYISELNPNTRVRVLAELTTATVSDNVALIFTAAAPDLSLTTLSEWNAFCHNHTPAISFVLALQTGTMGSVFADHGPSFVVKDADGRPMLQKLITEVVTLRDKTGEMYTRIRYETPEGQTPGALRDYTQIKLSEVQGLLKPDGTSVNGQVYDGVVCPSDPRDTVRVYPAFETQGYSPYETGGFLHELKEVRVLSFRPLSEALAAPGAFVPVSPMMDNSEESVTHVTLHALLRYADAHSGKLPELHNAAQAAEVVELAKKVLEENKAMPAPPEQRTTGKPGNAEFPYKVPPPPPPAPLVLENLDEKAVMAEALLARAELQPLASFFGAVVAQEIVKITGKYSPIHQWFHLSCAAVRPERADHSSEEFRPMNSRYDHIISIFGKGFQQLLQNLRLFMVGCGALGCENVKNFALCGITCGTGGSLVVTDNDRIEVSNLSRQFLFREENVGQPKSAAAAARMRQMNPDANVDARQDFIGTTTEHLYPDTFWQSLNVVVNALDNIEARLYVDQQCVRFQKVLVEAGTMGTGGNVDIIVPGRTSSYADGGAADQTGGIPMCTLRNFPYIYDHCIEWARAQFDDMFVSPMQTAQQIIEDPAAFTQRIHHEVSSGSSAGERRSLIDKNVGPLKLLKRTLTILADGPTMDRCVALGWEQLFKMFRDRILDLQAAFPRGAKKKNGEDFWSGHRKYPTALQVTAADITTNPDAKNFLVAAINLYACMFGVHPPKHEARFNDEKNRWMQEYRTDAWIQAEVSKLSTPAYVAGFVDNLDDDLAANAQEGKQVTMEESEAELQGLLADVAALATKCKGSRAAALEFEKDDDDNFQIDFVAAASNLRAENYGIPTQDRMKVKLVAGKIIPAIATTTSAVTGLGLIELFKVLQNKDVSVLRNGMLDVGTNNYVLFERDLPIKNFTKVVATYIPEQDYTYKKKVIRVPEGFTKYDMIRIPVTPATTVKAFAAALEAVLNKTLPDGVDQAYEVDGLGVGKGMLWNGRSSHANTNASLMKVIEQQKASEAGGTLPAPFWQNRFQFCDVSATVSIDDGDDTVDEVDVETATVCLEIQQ

[3] = biological target: AMP-activated protein kinase, AMPK (Homo sapiens) (UniProt P54646+O43741+P54619+Q9UGJ0+Q9Y478+Q13131+Q9UGI9); test: AMP-dependent Kinase enzyme assay. An in vitro enzyme assay that detects ADP turnover that is directly proportional to AMPK activity. This uses naive AMPK that is activated during the assay with MK-8722; type: functional; conditions: 30 µM
[4] = biological target: Sialic acid-binding Ig-like lectin 9 (Homo sapiens) (UniProt Q9Y336); test: Hs-Siglec9 ALPHAscreen SOP 20170721; conditions: 10 µM
Trypanosoma cruzi = test: Trypanosoma cruzi phosphomannomutase and mannose-1-phosphate guanylyltransferase assay; type: functional; conditions: 10 µM
[5] = biological target: T2, Arginase-2, mitochondrial (Homo sapiens) (UniProt P78540); test: in vitro enzyme assay to detect the production of urea directly proportional to the activity of Arginase II; type: functional; conditions: 33.3 µM; also: in the data most compounds retested in dose-response had high values
T2 sequence (whole entry): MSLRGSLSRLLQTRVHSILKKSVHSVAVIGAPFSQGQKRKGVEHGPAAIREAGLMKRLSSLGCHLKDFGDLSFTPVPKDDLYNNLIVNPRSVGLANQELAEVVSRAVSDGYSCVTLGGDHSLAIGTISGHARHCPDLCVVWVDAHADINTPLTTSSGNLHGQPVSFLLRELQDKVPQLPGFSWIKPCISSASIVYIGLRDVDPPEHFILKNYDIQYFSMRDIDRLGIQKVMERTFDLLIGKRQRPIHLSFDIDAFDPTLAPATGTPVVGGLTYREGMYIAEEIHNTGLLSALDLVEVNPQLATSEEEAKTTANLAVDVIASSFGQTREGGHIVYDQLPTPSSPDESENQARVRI

[6] = biological target: T3, Proteasome subunit beta (Trypanosoma cruzi) (UniProt O96673); test: Trypanosoma cruzi proteasome chymotrypsin-like activity (TcProtChymo) assay.; also: in the data most compounds retested in dose-response had high values; type: functional; conditions: 9.37 µM
T3 sequence (whole entry): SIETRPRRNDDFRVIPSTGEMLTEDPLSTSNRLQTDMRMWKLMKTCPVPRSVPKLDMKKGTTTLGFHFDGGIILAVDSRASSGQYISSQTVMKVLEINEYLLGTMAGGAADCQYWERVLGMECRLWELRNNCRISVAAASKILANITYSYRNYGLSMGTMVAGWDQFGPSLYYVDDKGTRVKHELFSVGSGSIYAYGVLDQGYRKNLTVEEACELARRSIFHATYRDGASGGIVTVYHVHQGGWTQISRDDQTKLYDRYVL

Homo sapiens = organism: Homo sapiens; test: To identify inhibition of the IFN signalling (Jak-Stat) pathway via expression of an eGFP reporter gene under the control of an IFN-stimulated response element (ISRE) containing MxA promoter.; type: functional; conditions: 30 µM
[7] = biological target: T4, Tyrosyl-tRNA synthetase, putative (Trypanosoma cruzi (strain CL Brener)) (UniProt Q4DSP6); test: Trypanosoma cruzi tyrosyl tRNA synthetase (TcYRS) _High Tyrosine SOP; type: functional; conditions: 30 µM; also: in the data most compounds retested in dose-response had high values
T4 sequence (whole entry): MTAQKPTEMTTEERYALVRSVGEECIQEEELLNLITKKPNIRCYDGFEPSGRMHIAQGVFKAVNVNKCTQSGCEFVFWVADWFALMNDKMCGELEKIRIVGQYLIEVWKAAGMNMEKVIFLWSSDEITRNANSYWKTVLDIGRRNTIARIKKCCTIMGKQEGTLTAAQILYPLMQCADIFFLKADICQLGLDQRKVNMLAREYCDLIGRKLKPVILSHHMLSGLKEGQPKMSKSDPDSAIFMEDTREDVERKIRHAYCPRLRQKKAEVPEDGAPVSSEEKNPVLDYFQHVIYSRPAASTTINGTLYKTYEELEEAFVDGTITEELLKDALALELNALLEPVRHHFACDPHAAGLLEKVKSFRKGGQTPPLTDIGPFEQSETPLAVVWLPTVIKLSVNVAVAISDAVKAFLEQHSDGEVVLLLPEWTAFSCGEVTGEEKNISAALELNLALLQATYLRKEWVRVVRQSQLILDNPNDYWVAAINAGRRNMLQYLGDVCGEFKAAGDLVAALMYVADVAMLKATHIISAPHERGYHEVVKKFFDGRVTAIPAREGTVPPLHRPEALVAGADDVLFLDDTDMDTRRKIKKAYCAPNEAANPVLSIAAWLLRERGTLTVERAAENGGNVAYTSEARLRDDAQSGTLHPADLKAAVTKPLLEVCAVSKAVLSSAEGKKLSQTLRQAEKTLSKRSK

[8] = biological target: T4, Tyrosyl-tRNA synthetase, putative (Trypanosoma cruzi (strain CL Brener)); test: Trypanosoma cruzi tyrosyl tRNA synthetase (TcYRS) SOP; type: functional; conditions: 30 µM
[9] = biological target: Chromo domain-containing protein 1 (Saccharomyces cerevisiae (strain ATCC 204508 / S288c) (Baker's yeast)) (UniProt P32657); test: ScCHD-1 Enzyme Inhibition Assay; type: functional; conditions: 30 µM; also: in the data most compounds retested in dose-response had high values
Sequence of Chromo domain-containing protein 1 (Saccharomyces cerevisiae (strain ATCC 204508 / S288c) (Baker's yeast)) (P32657 whole entry, the tested form may be a part): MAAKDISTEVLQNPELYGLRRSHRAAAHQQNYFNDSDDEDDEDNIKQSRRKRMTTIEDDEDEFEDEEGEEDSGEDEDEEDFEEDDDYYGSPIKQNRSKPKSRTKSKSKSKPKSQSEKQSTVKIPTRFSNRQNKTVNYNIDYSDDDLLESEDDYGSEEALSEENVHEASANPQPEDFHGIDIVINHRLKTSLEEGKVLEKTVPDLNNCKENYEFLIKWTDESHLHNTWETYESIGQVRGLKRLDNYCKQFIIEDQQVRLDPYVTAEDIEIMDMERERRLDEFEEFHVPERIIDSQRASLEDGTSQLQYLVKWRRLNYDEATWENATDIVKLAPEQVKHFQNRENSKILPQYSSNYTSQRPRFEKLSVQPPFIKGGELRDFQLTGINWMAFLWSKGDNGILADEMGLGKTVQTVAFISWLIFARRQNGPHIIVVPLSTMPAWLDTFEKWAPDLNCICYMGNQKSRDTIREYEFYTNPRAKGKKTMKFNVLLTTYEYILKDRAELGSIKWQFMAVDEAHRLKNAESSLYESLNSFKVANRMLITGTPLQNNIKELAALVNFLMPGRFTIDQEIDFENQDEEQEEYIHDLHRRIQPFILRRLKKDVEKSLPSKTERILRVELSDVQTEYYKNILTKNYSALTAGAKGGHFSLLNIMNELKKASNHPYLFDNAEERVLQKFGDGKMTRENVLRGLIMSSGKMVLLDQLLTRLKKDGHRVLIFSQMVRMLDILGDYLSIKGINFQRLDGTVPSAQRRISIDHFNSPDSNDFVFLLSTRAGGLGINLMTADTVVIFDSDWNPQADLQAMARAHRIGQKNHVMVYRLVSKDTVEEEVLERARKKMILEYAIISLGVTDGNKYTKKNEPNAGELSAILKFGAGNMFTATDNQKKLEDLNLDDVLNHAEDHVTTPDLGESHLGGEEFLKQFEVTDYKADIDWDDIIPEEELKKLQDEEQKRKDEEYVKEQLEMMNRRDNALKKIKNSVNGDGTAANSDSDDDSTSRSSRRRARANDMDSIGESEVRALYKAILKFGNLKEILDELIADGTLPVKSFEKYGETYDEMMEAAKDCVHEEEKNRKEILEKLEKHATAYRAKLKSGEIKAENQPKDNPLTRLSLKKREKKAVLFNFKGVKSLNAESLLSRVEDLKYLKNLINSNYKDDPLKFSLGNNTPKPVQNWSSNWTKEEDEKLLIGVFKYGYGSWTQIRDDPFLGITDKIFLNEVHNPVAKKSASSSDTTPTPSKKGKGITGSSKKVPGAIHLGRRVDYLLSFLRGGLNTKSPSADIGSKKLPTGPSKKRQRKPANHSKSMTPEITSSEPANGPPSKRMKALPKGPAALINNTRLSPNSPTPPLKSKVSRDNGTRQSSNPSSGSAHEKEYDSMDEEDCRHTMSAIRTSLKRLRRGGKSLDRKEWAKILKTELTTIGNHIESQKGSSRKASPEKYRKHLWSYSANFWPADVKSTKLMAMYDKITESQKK

Sequence of Sialic acid-binding Ig-like lectin 9 (Homo sapiens) (Q9Y336 whole entry): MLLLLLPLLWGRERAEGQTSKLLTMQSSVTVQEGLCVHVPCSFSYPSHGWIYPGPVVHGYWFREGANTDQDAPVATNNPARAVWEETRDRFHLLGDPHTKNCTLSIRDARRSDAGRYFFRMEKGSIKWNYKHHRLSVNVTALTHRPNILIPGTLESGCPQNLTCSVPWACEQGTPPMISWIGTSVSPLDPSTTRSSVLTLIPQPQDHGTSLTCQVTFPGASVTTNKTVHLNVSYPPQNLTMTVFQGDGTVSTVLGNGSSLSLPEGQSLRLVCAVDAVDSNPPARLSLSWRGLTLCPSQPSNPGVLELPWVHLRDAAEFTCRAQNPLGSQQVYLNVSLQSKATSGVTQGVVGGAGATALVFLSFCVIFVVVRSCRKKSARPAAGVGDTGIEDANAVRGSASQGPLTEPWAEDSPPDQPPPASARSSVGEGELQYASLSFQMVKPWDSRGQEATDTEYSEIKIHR
Sequence of Protein translocase subunit SecA (Escherichia coli (strain K12)) (P10408 whole entry): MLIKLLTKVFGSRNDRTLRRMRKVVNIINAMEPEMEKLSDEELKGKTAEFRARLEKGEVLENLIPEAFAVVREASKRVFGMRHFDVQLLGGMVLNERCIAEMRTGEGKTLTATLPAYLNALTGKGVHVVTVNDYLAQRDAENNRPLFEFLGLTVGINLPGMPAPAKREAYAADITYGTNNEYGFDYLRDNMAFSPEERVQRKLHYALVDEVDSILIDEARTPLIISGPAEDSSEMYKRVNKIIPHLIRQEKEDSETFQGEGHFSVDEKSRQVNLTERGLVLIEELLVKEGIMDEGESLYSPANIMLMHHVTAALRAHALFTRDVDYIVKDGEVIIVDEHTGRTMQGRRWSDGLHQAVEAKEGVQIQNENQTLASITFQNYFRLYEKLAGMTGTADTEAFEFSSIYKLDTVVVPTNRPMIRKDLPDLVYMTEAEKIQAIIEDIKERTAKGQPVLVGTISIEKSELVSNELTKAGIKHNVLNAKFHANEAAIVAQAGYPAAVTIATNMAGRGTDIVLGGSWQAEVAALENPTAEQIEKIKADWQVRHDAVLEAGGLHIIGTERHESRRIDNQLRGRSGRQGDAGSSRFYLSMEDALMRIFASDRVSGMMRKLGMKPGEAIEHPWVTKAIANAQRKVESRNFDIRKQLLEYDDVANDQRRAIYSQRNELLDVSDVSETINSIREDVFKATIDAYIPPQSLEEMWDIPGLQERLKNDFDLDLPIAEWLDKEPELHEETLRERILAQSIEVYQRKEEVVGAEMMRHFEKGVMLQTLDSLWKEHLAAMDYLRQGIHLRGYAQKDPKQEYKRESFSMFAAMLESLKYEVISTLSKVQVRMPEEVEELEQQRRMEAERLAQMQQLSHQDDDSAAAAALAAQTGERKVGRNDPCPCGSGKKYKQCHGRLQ

SMILES	Percent Effect [1] [%]	Percent Effect [2] [%]	Percent Effect [3] [%]	Percent Effect [4] [%]	Percent Effect (Trypanosoma cruzi) [%]	Percent Effect [5] [%]	Percent Effect [6] [%]	Percent Effect (Homo sapiens) [%]	Percent Effect [7] [%]	Percent Effect [8] [%]	Percent Effect [9] [%]
COCCCNC(=O)CN(C)C(=O)c1cc(C)ccc1N(C)C(C)C	-2.35	10.8	-5.29	6.07	0.65	-3.88	0	5.31	1.98	13.4	-2.86
O=C(Cn1cccnc1=O)NC(Cc1ccsc1)c1ccccn1 (stereo not drawn)	-10	14.9	0.845	8.55	1.98	0.232	5.3	2.88	5.38	9.09	-19.6
COCCCn1ccnc1-c1cnc(OC)nc1	-0.0522	5.41	-3.25	0.687	-0.386	-3.33	21.6	-18.9	6.88	4.88	-3.88
Cc1ccc2c(c1)c(CNC(=O)C1CC(=O)N(C3CCCC3)C1)nn2C (stereo not drawn)	1.21	0	4.01	6.8	-7.34	-1.43	21	10	3.7	0	-5.94
Cc1ccc(NC2CCN(C(=O)c3cc[nH]n3)CC2)nn1	-0.868	0	8.84	3.52	-3.01	1.53	10.7	-13.4	-0.49	-2.44	7.64
Cn1ccc(C(=O)N2CCCC(Cc3cccc4ncccc34)C2)n1 (stereo not drawn)	-7.55	14.9	-6.32	5	4.74	-4.41	7.33	49.9	3.23	-6.49	-12
Cc1cc(CN2CCN(CC(O)c3ccccc3)CC2)no1 (stereo not drawn)	-5.4	10.1	-4.74	1.14	7.65	2.28	-0.0819	-14.5	6.4	13.9	-1.57
CCC(=O)N1CCN(Cc2cc(-c3ccncc3)nn2C)CC1	-5.35	-6.76	12.8	5.24	-3.56	-1.62	5.77	-3.21	4.3	-1.3	-2.41

Source: ChEMBL document CHEMBL3988442, “University of Dundee, Small-Polar-MMV Screening Library” (2021)
